Laboratory results: PubChem BioAssay AID1159580 (chemical genetic matrix, 2015)
The whole screen tested about 5,500 compounds, of which about 2,000 (36%) were called active. Another 18% or so got no clear call; they are omitted. Rule as the data show it: active = normalized growth mostly below about 0.91 (no sharp cut-off); inconclusive = no clear call, values can overlap the other calls; inactive = mostly above about 0.92. This is one part of the list.

Experiment: chemical genetic growth profiling, strain panel (AID 1159580);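 also: tested at 20 µM; growth read once vehicle control cultures reached saturation at 30 °C; 1 = growth at the plate median or of vehicle wells; lower values mean less growth of the strain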
Conditions: growth OD

Measured: normalized growth

CC(C)(Oc1ccc(CCNC(=O)c2ccc(Cl)cc2)cc1)C(=O)O
inactive: S. cerevisiae deletion strains, locus YJR075W, strain HOC1, hits give low values 1.02 | S. cerevisiae deletion strains, locus YKL009W, strain mrt4, hits give low values 1.02 | S. cerevisiae deletion strains, locus YKL068W, hits give low values 1.01 | S. cerevisiae deletion strains, locus YKL085W, strain MDH1 (second series), hits give low values 1.03 | S. cerevisiae deletion strains, locus YKL085W, strain MDH1, hits give low values 1.03 | S. cerevisiae deletion strains, locus YKL160W, strain elf1, hits give low values 0.961 | S. cerevisiae deletion strains, locus YKL190W, strain CNB1, hits give low values 1.01 | S. cerevisiae deletion strains, locus YKR001C, strain vps1, hits give low values 1.02 | S. cerevisiae deletion strains, locus YKR026C, strain gcn3, hits give low values 0.991 | S. cerevisiae deletion strains, locus YKR091W, strain srl3, hits give low values 0.996 | S. cerevisiae deletion strains, locus YLL001W, strain dnm1, hits give low values 0.975 | S. cerevisiae deletion strains, locus YLL026W, hits give low values 0.995 | S. cerevisiae deletion strains, locus YLL041C, strain sdh2, hits give low values 0.98 | S. cerevisiae deletion strains, locus YLR027C, strain aat2, hits give low values 0.977 | S. cerevisiae deletion strains, locus YLR039C, strain RIC1, hits give low values 1.03 | S. cerevisiae deletion strains, locus YLR058C, strain SHM2, hits give low values 1.01 | S. cerevisiae deletion strains, locus YLR102C, strain apc9, hits give low values 1.01 | S. cerevisiae deletion strains, locus YLR113W, strain HOG1, hits give low values 0.943 | S. cerevisiae deletion strains, locus YLR221C, strain rsa3, hits give low values 0.997 | S. cerevisiae deletion strains, locus YLR258W, strain gsy2, hits give low values 0.972 | S. cerevisiae deletion strains, locus YLR262C, strain YPT6 (second series), hits give low values 1.01 | S. cerevisiae deletion strains, locus YLR262C, strain YPT6, hits give low values 1.02 | S. cerevisiae deletion strains, locus YLR268W, strain sec22, hits give low values 1.01 | S. cerevisiae deletion strains, locus YLR320W, strain mms22, hits give low values 0.978 | S. cerevisiae deletion strains, locus YLR330W, strain CHS5, hits give low values 1.01 | S. cerevisiae deletion strains, locus YLR342W, strain FKS1 (second series), hits give low values 1.05 | S. cerevisiae deletion strains, locus YLR342W, strain FKS1, hits give low values 0.978 | S. cerevisiae deletion strains, locus YLR357W, strain rsc2, hits give low values 0.951 | S. cerevisiae deletion strains, locus YLR370C, strain arc18, hits give low values 0.983 | S. cerevisiae deletion strains, locus YLR371W, strain rom2, hits give low values 1.02 | S. cerevisiae deletion strains, locus YLR384C, strain iki3, hits give low values 0.972 | S. cerevisiae deletion strains, locus YLR418C, strain cdc73, hits give low values 1.06 | S. cerevisiae deletion strains, locus YML016C, strain PPZ1, hits give low values 1.02 | S. cerevisiae deletion strains, locus YML032C, strain rad52, hits give low values 1.01 | S. cerevisiae deletion strains, locus YML120C, strain ndi1, hits give low values 1.03 | S. cerevisiae deletion strains, locus YML124C, strain tub3, hits give low values 1.01 | S. cerevisiae deletion strains, locus YMR058W, strain fet3, hits give low values 0.995 | S. cerevisiae deletion strains, locus YMR078C, strain ctf18, hits give low values 1.01 | S. cerevisiae deletion strains, locus YMR125W, strain sto1, hits give low values 0.986 | S. cerevisiae deletion strains, locus YMR129W, hits give low values 0.982 | S. cerevisiae deletion strains, locus YMR205C, strain PFK2, hits give low values 0.977 | S. cerevisiae deletion strains, locus YMR223W, strain ubp8, hits give low values 1.01 | S. cerevisiae deletion strains, locus YMR231W, strain pep5, hits give low values 0.994 | S. cerevisiae deletion strains, locus YMR307W, strain GAS1, hits give low values 1.04 | S. cerevisiae deletion strains, locus YNL067W, strain RPL9B, hits give low values 1.01 | S. cerevisiae deletion strains, locus YNL071W, strain lat1, hits give low values 0.994 | S. cerevisiae deletion strains, locus YNL128W, strain TEP1, hits give low values 1.04 | S. cerevisiae deletion strains, locus YNL153C, strain GIM3, hits give low values 1.02 | S. cerevisiae deletion strains, locus YNL183C, strain NPR1, hits give low values 0.937 | S. cerevisiae deletion strains, locus YNL209W, strain ssb2, hits give low values 0.98 | S. cerevisiae deletion strains, locus YNL233W, strain BNI4, hits give low values 1.01 | S. cerevisiae deletion strains, locus YNL248C, strain rpa49, hits give low values 0.986 | S. cerevisiae deletion strains, locus YNL250W, strain rad50, hits give low values 1.02 | S. cerevisiae deletion strains, locus YNL271C, strain bni1, hits give low values 1.02 | S. cerevisiae deletion strains, locus YNL298W, strain CLA4, hits give low values 1.02 | S. cerevisiae deletion strains, locus YNL307C, strain MCK1, hits give low values 1.03 | S. cerevisiae deletion strains, locus YNL322C, strain KRE1 (second series), hits give low values 0.978 | S. cerevisiae deletion strains, locus YNL322C, strain KRE1, hits give low values 1.01 | S. cerevisiae deletion strains, locus YNR049C, strain mso1, hits give low values 0.971 | S. cerevisiae deletion strains, locus YNR052C, strain pop2, hits give low values 1.01 | S. cerevisiae deletion strains, locus YOL006C, strain TOP1, hits give low values 1.04 | S. cerevisiae deletion strains, locus YOL012C, strain htz1 0.932 | S. cerevisiae deletion strains, locus YOL147C, strain pex11, hits give low values 1.01 | S. cerevisiae deletion strains, locus YOR001W, strain rrp6, hits give low values 1.01 | S. cerevisiae deletion strains, locus YOR061W, strain CKA2, hits give low values 1.02 | S. cerevisiae deletion strains, locus YOR069W, strain VPS5, hits give low values 1.01 | S. cerevisiae deletion strains, locus YOR070C, strain gyp1, hits give low values 0.993 | S. cerevisiae deletion strains, locus YOR080W, strain dia2, hits give low values 0.983 | S. cerevisiae deletion strains, locus YOR083W, strain WHI5, hits give low values 0.922 | S. cerevisiae deletion strains, locus YOR106W, strain vam3, hits give low values 0.982 | S. cerevisiae deletion strains, locus YOR136W, strain idh2, hits give low values 1.02 | S. cerevisiae deletion strains, locus YOR144C, strain elg1, hits give low values 1.02 | S. cerevisiae deletion strains, locus YOR184W, strain ser1, hits give low values 1.06 | S. cerevisiae deletion strains, locus YOR231W, strain MKK1, hits give low values 0.988 | S. cerevisiae deletion strains, locus YOR265W, strain rbl2, hits give low values 0.983 | S. cerevisiae deletion strains, locus YOR270C, strain vph1, hits give low values 1.03 | S. cerevisiae deletion strains, locus YOR290C, strain snf2, hits give low values 0.977 | S. cerevisiae deletion strains, locus YOR316C, strain cot1, hits give low values 1.03 | S. cerevisiae deletion strains, locus YPL051W, strain arl3, hits give low values 0.984 | S. cerevisiae deletion strains, locus YPL055C, strain LGE1, hits give low values 1 | S. cerevisiae deletion strains, locus YPL078C, strain atp4, hits give low values 0.971 | S. cerevisiae deletion strains, locus YPL106C, strain sse1, hits give low values 0.934 | S. cerevisiae deletion strains, locus YPL240C, strain hsp82, hits give low values 0.989 | S. cerevisiae deletion strains, locus YPL256C, strain CLN2, hits give low values 1 | S. cerevisiae deletion strains, locus YPR119W, strain clb2, hits give low values 1.01 | S. cerevisiae deletion strains, locus YPR141C, strain kar3, hits give low values 1.01 | S. cerevisiae deletion strains, locus YPR163C, strain tif3, hits give low values 1.02 | S. cerevisiae deletion strains, locus YPR167C, strain met16, hits give low values 1.03 | S. cerevisiae deletion strains, strain wtn01, hits give low values 1.02 | S. cerevisiae strains, strain wild type, hits give low values 1.02
